Screening results: PubChem BioAssay, several laboratories
In the library only some 2.5% were active in any assay of this set; here they are far more common.
CHT inh = inhibitors of human choline transporter CHT; CHT-expressing cells, membrane potential dye, choline response; stronger effect = lower value; hit rate 0.86% among 310,000; AID 488975; B-score at 10 µM;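 active = B-score over 3 SD under the library average, and starting fluorescence ratio not unusually high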;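 note: choline stimulus applied at its EC90 after an EC20 pre-addition; B-score computed on integrated fluorescence ratio after choline addition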
PKA-R1A activ = activators of PKA-R1A complex; P00514+P68181; PKA-R1A dissociation, Cy5-IP20 fluorescence polarization; scaled: DMSO 0%, 113 µM cGMP 100%; activation, % at 11.4 µM; hit rate 0.083% among 340,000;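 active = percent activation above the mean of all tested compounds plus 3 SD, cut at about 19% in these data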;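 note: higher means more PKAc released from R1A so a rise in polarization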
PKA-R2B act = activates the human PKA-R2B holoenzyme complex; P22694+P31323; PKA-R2B holoenzyme dissociation, Cy5-IP20 fluorescence polarization; R2B truncated from residue 108, S112A mutant; 0% DMSO only, 100% 113 µM cGMP; activation, % at 11.4 µM; hit rate 0.079% among 340,000;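 active = activation above a cutoff set at the mean over all compounds plus 3 SD, cut at about 18% in these data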;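 note: higher means more holoenzyme dissociation and a rise in polarization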
TMEM16A inh = mouse TMEM16A channel inhibition, primary screen; HEK293 TMEM16A/YFP iodide influx fluorescence, ionomycin; normalized B-score (activity score, 25-100; higher = stronger inhibition) at 10 µM; hit rate 1.2% among 310,000; AID 588511;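 active = ratio plate-corrected score three or more library SD toward inhibition, starting fluorescence score within five deviations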;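 note: score derived from kinetic fluorescence span divided by baseline fluorescence per well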
CHT PAM = human CHT allosteric activation | CHT-expressing cells, membrane potential dye, choline EC20; stronger effect = higher value; LV-AA mutant CHT in HEK293 cells | B-score at 10 µM | hit rate 0.49% among 310,000 | AID 488977;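 active = initial fluorescence not abnormally high and integrated response B-score, plate-corrected, over 3 SD above library mean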
TMEM16A act = mouse TMEM16A channel activation, primary screen. hit rate 0.3% among 340,000. HEK293 TMEM16A/YFP-H148Q/I152L, iodide quench fluorescence; stronger effect = lower value. B-score at 10 µM. Q8BHY3;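 active = fluorescence-ratio B-score plate-corrected deviation score at least 3 library SD below zero, with starting fluorescence score within 5 deviations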;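 note: channel opened by trigger with iodide after compound preincubation; score built on the fluorescence ratio of max minus min over baseline; more negative score means more quench and so TMEM16A activation or potentiation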
CHT block conf = human CHT inhibition, confirmatory screen; shares compounds with CHT inh; CHT-expressing cells, choline membrane potential dye; LV-to-AA substituted CHT, HEK293 cells; CHT activity remaining % of control (stronger effect = lower value), % at 10 µM; hit rate 70% among 2,400; AID 493221;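 active = choline transporter activity left, mean of duplicates at 10 µM, below buffer-only control mean minus 3 SD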;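 note: depolarization triggered by choline at its EC90 following an EC20 pre-addition; 0% = hemicholinium-3 full block and 100% = buffer-only control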
HEK293 MPD ctr = CHT inhibitor counter-screen hit in parental HEK293 cells; AID 493222; hit rate 4% among 2,400; membrane potential dye, choline response; active = decrease or increase beyond buffer ±3SD; shares compounds with CHT inh; membrane potential ratio readout (active if shifted either direction beyond buffer ±3SD; no single direction) at 10 µM;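 note: parental cells lack the transporter so any hit is non-specific; ratio is peak minus trough fluorescence over baseline after EC90 choline challenge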
* hit, by the source's call; i = inactive; . = not tested or not shown.

SMILES	CHT inh	PKA-R1A activ	PKA-R2B act	TMEM16A inh	CHT PAM	TMEM16A act	CHT block conf	HEK293 MPD ctr
Cc1noc(C)c1S(=O)(=O)Nc1ccccc1Cl	i	1.5	3.2	i	i	i	.	.
CN(/N=C/c1ccc([N+](=O)[O-])o1)c1ccccc1	-5.75*	-8.7	-0.1	i	i	i	50.4%*	i
COc1ccc(N(C(=O)Cn2nnc3ccccc32)C(C(=O)NCc2ccco2)c2ccncc2)cc1 (centres undefined)	-10*	7.2	9.0	i	i	i	i	i
Cc1ccc(C#CC[N+]2(C)CCCCC2)cc1	-6.05*	.	.	i	i	i	43.1%*	i
CSc1nc(Nc2ccc(Cl)cc2)c(C#N)c(=O)[nH]1	-6.1*	-7.8	4.9	i	i	i	i	i
C(=N\Nc1nccc(-c2cccnc2)n1)/c1ccccc1	-12*	.	.	i	i	i	i	i
Cc1ccccc1-c1ccc2c(c1)O[C@H](CN(C)C(=O)C1CC1)[C@@H](C)CN([C@@H](C)CO)S2(=O)=O	.	-6.0	-4.5	.	.	.	.	.
CCOC(=O)c1c(C)n(C)c2ccc(O)c(CN3CCC(C)CC3)c12	-13.7*	1.5	-0.5	i	i	i	20.0%*	4.2*
Cc1oc(-c2ccccc2)cc1C(=O)Nc1cccc(/C=C\C(=O)O)c1	-8.86*	-10.8	-2.8	i	i	i	61.3%*	i
Cc1ccc(Nc2cc(C(=O)NCCCN3CCOCC3)c3ccccc3n2)cc1C	i	-4.1	-8.6	i	i	i	61.8%*	i
Cc1ccccc1C(=O)NNC(=O)C1CC(=O)N(Cc2ccccc2)C1 (centres undefined)	i	10.7	13.1	i	i	i	.	.
O=C(/C=C/c1ccccc1)N1CCC(Cc2ccccc2)CC1	-5.29*	-3.2	-2.5	i	i	i	i	i
Cn1c(=O)[nH]c2nnc(-c3ccc(Cl)c(Cl)c3)nc2c1=O	-4.98*	-6.5	-3.3	i	i	i	34.4%*	i
CCOc1cccc(C(=O)Nc2ccc3oc(-c4cccnc4)nc3c2)c1	i	-2.3	2.5	i	i	i	.	.
Cc1ccc(S(=O)(=O)C(C#N)c2nc3ccccc3nc2N2CCCC2)cc1 (centres undefined)	i	0.7	-1.0	i	i	i	.	.
CCCOc1ccc(C(=O)NC(=S)NNC(=O)c2c(-c3ccccc3)noc2C)cc1	-11.9*	8.6	9.4	100*	i	i	56.3%*	i
COCCCNS(=O)(=O)c1ccc(C)cc1	i	-4.1	-6.1	i	i	i	.	.
CCc1cc2c(=O)n(CC)c(SC(C)C(=O)Nc3c(C)n(C)n(-c4ccccc4)c3=O)nc2s1 (centres undefined)	-5.58*	-4.4	0.5	i	i	i	i	i
Cc1ccn2cc(-c3cccc(NC(=O)C(C)C)c3)nc2c1	i	-1.0	7.0	i	i	i	.	.
CC(Sc1ccc([N+](=O)[O-])cn1)C(=O)Nc1nccs1 (centres undefined)	i	-16.5	-5.8	i	i	i	.	.
CN(C)/C=C1/N=C(c2ccccc2)OC1=O	i	-10.9	-10.5	i	i	i	.	.
CCOC(=O)c1c(NC(=S)Nc2ccccc2)sc2c1CCN(CCc1ccccc1)C2	i	.	.	i	i	.	.	.
O=C(NN1C(=O)/C(=C/c2cccs2)SC1=S)c1ccncc1	-10.1*	-1.2	-2.9	i	i	i	7.4%*	i
CC1=C(C(=O)OCCOc2ccccc2)C(c2ccsc2)NC(=O)N1C (centres undefined)	-6.48*	-5.8	-4.7	i	i	i	50.2%*	i
CCOC(=O)c1c[nH]c(=O)c(Br)c1O	i	0.0	-3.4	i	i	i	.	.
SMILES	CHT inh	PKA-R1A activ	PKA-R2B act	TMEM16A inh	CHT PAM	TMEM16A act	CHT block conf	HEK293 MPD ctr
COc1cccc(N2CCN(c3ccc([N+](=O)[O-])cn3)CC2)c1	i	6.8	7.9	i	i	i	.	.
OCCN(CCCn1c(C(F)(F)F)nc2ccccc21)c1nc(CN2CCCCC2)cs1	i	-5.9	-10.9	i	i	i	.	.
CCN(CC)S(=O)(=O)c1ccc(S(=O)(=O)N2CCCC(C(=O)NC3CC3)C2)cc1 (centres undefined)	i	1.4	-1.4	i	i	i	.	.
CCOC(=O)[C@@H]1[C@H]2COc3ccccc3[C@@H]2N2C(=O)N(c3ccc(C)cc3)C(=O)[C@]12C	i	2.6	-7.3	i	i	i	.	.
C/C(=N/NC(=O)CSc1nc2ccccc2s1)c1ccncc1	i	1.9	0.7	i	i	i	.	.
O=[N+]([O-])c1ccc(CSc2nnc3ccccn23)cc1	-13.3*	15.8	3.0	i	i	i	8.8%*	i
O=C(NNS(=O)(=O)c1ccccc1[N+](=O)[O-])c1cc2ccccc2cc1O	-7.26*	11.5	-7.2	i	i	i	62.3%*	i
CC(=O)N1CCc2c(sc(NC(=O)c3ccc([N+](=O)[O-])o3)c2C#N)C1	.	13.0	17.8	.	.	i	.	.
CC1CCCCN1CCCNC(=O)c1ccc2nc(N3CCCCC3)sc2c1 (centres undefined)	i	1.7	-4.3	i	i	i	.	.
Cc1occc1C(=O)NNC(=O)COc1ccc(Br)cc1Br	i	11.0	4.9	i	i	i	.	.
Cc1ccc(S(=O)(=O)/N=C2\C=C(Nc3cccc(C(=O)O)c3)C(=O)c3ccccc32)cc1	-5.91*	-6.9	-2.7	25*	i	i	41.1%*	2.51*
O=C(O)COn1c(-c2ccccc2)nc2ccc([N+](=O)[O-])cc21	i	-4.6	-3.5	i	i	i	.	.
CN1CCN(Cc2c(C#N)c3ccccc3n2C)CC1	i	-5.2	10.5	i	i	i	.	.
COc1ccc(NS(=O)(=O)c2ccc3c(c2)NC(=O)CC(=O)N3)cc1OC	i	8.3	11.1	i	i	i	.	.
Cc1nc([N+](=O)[O-])c(Br)n1CC(=O)c1ccc(F)cc1	.	-15.8	-6.3	.	.	i	.	.
